A selection: hits, their analogues and other compounds. The true share with any hit is near 13%.
RAM inhibit – yeast RAM network inhibition | S. cerevisiae dse1pr::URA3 reporter, 5-FOA growth OD615, 2 d; analog-sensitive cbk1-as2 kinase mutant strain | inhibition, % at 50 µM | hit rate 1.8% among 190,000 | AID 868;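 active means inhibition above a set limit, 3 SD over mean compound inhibition, cut at about 8.4% in these data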;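 further: 0% = DMSO-only wells with no growth and 100% = 10 µM 1-NA-PP1 full growth; inhibition rescues growth on 5-FOA so higher OD means more RAM inhibition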
WT yeast gro inh – growth inhibition of WT yeast, mitochondrial fusion screen. AID 1362. mitochondrial fusion phenotypic screen, WT strain. inhibition, % at 10 µM. hit rate 2.1% among 190,000; in the data active means inhibition above about 58%; tested in S. cerevisiae
CHOP inhibitor – blocks CHOP induction under ER stress | hit rate 3.8% among 220,000 | inhibition, % at 10 µM | CHO-K1 CHOP-promoter luciferase, tunicamycin-induced, 15-18 h;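 active means compounds that reduced the stress-induced luciferase reporter signal by more than about 70% of percent inhibition, limit read from the data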;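 further: 0% = tunicamycin plus vehicle and 100% = wells without tunicamycin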
Lmaj promast – reduces viability of Leishmania major promastigotes; resazurin fluorescence viability; inhibition, % at 10 µM; hit rate 9% among 200,000; AID 1063; in the data active means inhibition above about 50%;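 further: promastigotes grown with compound for 44 hours at 28 °C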
The depositor's hits bear a star; nt = no result shown.

SMILES | RAM inhibit | WT yeast gro inh | CHOP inhibitor | Lmaj promast
CC(Cc1ccsc1)NC(=O)CCc1nnc(COc2ccccc2)o1 (centres undefined) | 0 | -14 | 15 | -8
CN(C)c1ccc(C(O)P(=O)(OC2CCCCC2)OC2CCCCC2)cc1 (centres undefined) | nt | nt | 5 | nt
COc1cccc(N2CCN(C3CC(=O)N(c4ccc(F)c(Cl)c4)C3=O)CC2)c1 (centres undefined) | 1 | 11 | 71* | -8
O=c1cc(O)nc(-c2ccc(Cl)cc2)s1 | 0 | 4 | 3 | -8
Cc1ccc(NC(=S)NC2CC3CCCC(C2)N3Cc2ccco2)cc1 (centres undefined) | 3 | 8 | -1 | 90*
Cc1ccc2nc(N/N=C\c3ccc([N+](=O)[O-])o3)nc(-c3ccccc3)c2c1 | 1 | 68 | 49 | 98*
Clc1ccc2nc(-c3ccncc3)cc(-c3ccccc3)c2c1 | 3 | -16 | 55 | 20
CCCCCCCCNC(=O)CCNC(=O)c1ccc(C(C)(C)C)cc1 | 3 | 48 | 93* | 0
O=[N+]([O-])c1ccccc1CNC(Cc1ccccc1)c1ccccc1 (centres undefined) | 0 | 39 | 80* | 90*
O=[N+]([O-])c1cc(-c2nc(-c3ccncc3)no2)ccc1Cl | 1 | 3 | -43 | 13
C/C=C/c1ccc(OCCOc2cc(C=O)ccc2OC)c(OC)c1 | 1 | 5 | 18 | 85*
COc1cc(C(=S)N2CCOCC2)ccc1OC(=O)/C=C/c1ccco1 | 1 | -5 | 5 | 9
Cc1ccc(C(C)n2cc(C(=O)NCCN3CCN(C)CC3)nn2)cc1 (centres undefined) | 0 | -20 | 4 | 92*
COC(=O)C1=C(C)N(c2ccccc2)/C(=C/c2ccco2)C1=O | nt | nt | 5 | nt
Cc1cccc(C(=O)NC(=S)Nc2ccc(Cc3ccncc3)cc2)c1 | 0 | 61* | 14 | 45
COc1cc(NC(=O)CSc2nc(C)c(C)c(C)n2)cc(OC)c1 | 3 | 3 | 7 | 4
N#Cc1nc(COc2ccc(F)cc2)oc1N1CCC(Cc2ccccc2)CC1 | 9.9* | 0 | 32 | -2
COc1ccc(Cl)cc1NC(=O)c1cc(-c2ccc(C)cc2O)n[nH]1 | nt | nt | 2 | nt
C=CCCCCCCCCc1nc(=S)[nH][nH]1 | 1 | 75* | 40 | 53*
COc1ccc(C(=O)NCc2ccc3c(c2)cc(C)n3C)cc1OC | 4 | -26 | 12 | 1
Cc1ccc(N2CCN(CC(O)COc3cccc(C)c3)CC2)cc1 (centres undefined) | nt | nt | 6 | nt
CC(c1ccco1)N(C(=O)c1ccccc1NS(=O)(=O)c1ccc(Cl)c([N+](=O)[O-])c1)c1ccccn1 (centres undefined) | 1 | 21 | -36 | 81*
O=C(c1cc(C(=O)NCCc2ccccc2)c(=O)n(CCc2ccccc2)c1)c1cc(Cl)ccc1O | 5 | 6 | 82* | 98*
O=C(CSc1cccc2cccnc12)OCC(=O)c1ccc(Br)cc1 | 9.6* | 4 | -19 | -7
S=C(Nc1ccc2nsnc2c1)NC1CCCCC1 | 0 | 30 | 12 | 82*
SMILES | RAM inhibit | WT yeast gro inh | CHOP inhibitor | Lmaj promast
O=C(CCC(=O)N(CC(=O)NC1CCCCC1)CC1CCCO1)Nc1nccs1 (centres undefined) | 1 | -11 | -11 | -2
Cc1ccc(OCCOCCNC(C)C)c(Br)c1 | 2 | 9 | 8 | 90*
CC(=O)Nc1sc2c(c1C(c1ccc(Cl)cc1)N1CCOCC1)CCCC2 (centres undefined) | 2 | 81* | 7 | 23
OCCN1CCN(CC(O)COc2ccc3ccccc3c2)CC1 (centres undefined) | -1 | -11 | 22 | 91*
Cc1ccc(C(=O)NCC(=O)NCC(=O)OCC(=O)c2ccc(Br)cc2)cc1 | 4 | 1 | 9 | 35
COc1ccc(S(=O)(=O)NCCc2nnc3ccc(SCc4cccnc4)nn23)cc1 | 1 | 5 | -18 | 2
Cc1ccc(-c2nnc3ccc(SCC(=O)N4CCc5ccccc54)nn23)cc1 | 5 | 4 | 85* | -1
COCCN(CCOC)S(=O)(=O)c1ccc(C(=O)Nc2nnc(C)o2)cc1 | 1 | 2 | 16 | -5
CCn1cc(C(=O)O)c(=O)c2cc(F)c(N3CCN(C(=S)NC(=O)c4ccc(Br)cc4)CC3)cc21 | 4 | -10 | 73* | -2
Brc1ccc2c(c1)OCCOCCOc1cc(Br)ccc1OCCOCCOCCO2 | 6 | 80* | 83* | 101*
Cc1cc(N2CCN(C)CC2)nc2ccc(NC(=S)N3CCCCCC3)cc12 | -1 | 20 | 17 | 22
Cc1cccc(NC(=O)COn2nnc3ccc(S(C)(=O)=O)cc32)c1 | 3 | -2 | 4 | 1
Nc1ncc(Br)cc1S(=O)(=O)NCCC(=O)Nc1cccc(Cl)c1 | 5 | 57 | 22 | 64*
COc1ccc(NC(=O)Nc2ccccc2F)cc1Cl | 2 | 16 | 10 | -4
COc1ccc(N=C2SC(CC(=O)Nc3ccccc3)C(=O)N2CC2CCCO2)cc1 (centres undefined) | 3 | -5 | 25 | 63*
COCCNS(=O)(=O)c1ccc(C)c(C)c1C | 0 | 7 | 7 | -9
COc1ccc(CNC(=O)[C@H](C)[C@@H]2C[C@@]2(C)[C@@H](NC(=O)OCc2ccccc2)c2ccccc2)cc1OC | 5 | 69* | 29 | 19
O=C(COC(=O)C1CCN(S(=O)(=O)c2ccc3c(c2)OCCO3)CC1)Nc1ccc(C(F)(F)F)cc1 | 4 | 9 | 19 | -7
O=C1c2ccc3c4c(ccc(c24)C(=O)N1c1cccc(O)c1)CC3 | 4 | -9 | 93* | -3
COCCN(C(=S)Nc1cc(C)cc(C)c1)C(C)c1ccco1 (centres undefined) | 3 | 61* | 5 | 11
COC(=O)c1cc2sccc2n1CC(=O)Nc1cccc(SC)c1 | 5 | 6 | 85* | -3
COc1ccc(NC(=S)NC2CC3CCC(C2)N3Cc2ccco2)cc1 (centres undefined) | 1 | -13 | 3 | 42
COCCNC(=S)NCc1ccc2[nH]c3c(c2c1)CCCC3 | 1 | -4 | 6 | -3
Cc1ccc(S(=O)(=O)NCCNC(=O)c2ccccc2)cc1 | 0 | 0 | 7 | -5
CCNC(=O)c1cc(Cl)ccc1OC | 0 | 1 | 37 | 56*
SMILES | RAM inhibit | WT yeast gro inh | CHOP inhibitor | Lmaj promast
Cc1cc(NC(=O)CSc2nc3ccccc3c(=O)n2Cc2ccccc2)no1 | 5 | -18 | 34 | 13
CC(=O)c1cc(Cl)ccc1OC(=O)c1ccco1 | 1 | 22 | 33 | -6
O=C1/C(=C/c2ccsc2)N2CCC1CC2 | nt | nt | 2 | nt
CC1CCCC(C)N1/N=C/c1ccc(C#N)cc1 (centres undefined) | 2 | -19 | 20 | -7
Cc1cc(N2CCC(C)CC2)nc(-n2nc(C)cc2C)n1 | 0 | 67* | -182 | 97*
Cc1c(Br)cc(C(=O)OC2CCN(C)CC2)c(C)c1C | 0 | -6 | 13 | 86*
COc1ccc(S(=O)(=O)N(C(C)=O)c2ccc(OC(C)=O)c3ccccc23)cc1[N+](=O)[O-] | 2 | -13 | 19 | 100*
CCCCNS(=O)(=O)c1ccc2nc(SCC(=O)c3ccccc3OC)[nH]c2c1 | 3 | 6 | 34 | 99*
CS(=O)(=O)Oc1ccc2c(c1)O/C(=C\c1cccnc1)C2=O | nt | nt | -12 | nt
Nc1ccc(C(O)(C(F)(F)F)C(F)(F)F)cc1 | 0 | 14 | 14 | -7

Source: PubChem (several laboratories)
